CHRM1 antagonist: human M1 muscarinic receptor antagonists, primary screen, CHO-K1 cells, Fluo-8 calcium fluorescence, 1536-well. Muscarinic acetylcholine receptor M1 (Homo sapiens), P11229. CHO-K1 hM1, ACh EC80 antagonist. inhibition, % at 3 µM. actives 1.3% (n = 360,000);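 active = percent inhibition above its own plate's cutoff, namely the mean of that plate's compound wells plus 3 SD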;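 also: peak over basal fluorescence ratio during 140 s after agonist addition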
Target sequence (P11229 whole entry, looked up): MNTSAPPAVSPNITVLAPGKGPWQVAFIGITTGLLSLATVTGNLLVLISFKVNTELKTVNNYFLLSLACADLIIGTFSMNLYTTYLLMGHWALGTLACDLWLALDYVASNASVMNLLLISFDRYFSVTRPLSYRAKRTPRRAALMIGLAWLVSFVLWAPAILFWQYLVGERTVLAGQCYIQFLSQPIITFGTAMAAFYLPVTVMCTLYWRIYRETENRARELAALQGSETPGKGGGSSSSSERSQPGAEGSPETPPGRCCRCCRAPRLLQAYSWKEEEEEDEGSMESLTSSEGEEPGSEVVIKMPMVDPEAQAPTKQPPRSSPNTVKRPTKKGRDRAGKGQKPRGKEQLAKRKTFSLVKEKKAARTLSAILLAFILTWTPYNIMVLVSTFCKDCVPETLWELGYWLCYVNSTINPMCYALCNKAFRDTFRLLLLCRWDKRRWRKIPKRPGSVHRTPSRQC
CHO-K1 Ca ag: counter-screen for M1 agonists: effect in parental CHO-K1 cells. Fluo-8 calcium fluorescence; scaled to maximal ATP response, vehicle zero. activation, % at 3 µM. actives 0.48% (n = 360,000). AID 602248, 2012; in the data active = activation above about 15%;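 also: untransfected CHO-K1 host cells lacking M1 receptor as counterscreen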
M1 PAM: human M1 muscarinic receptor positive allosteric modulators, primary screen, CHO-K1 cells, Fluo-8 calcium fluorescence, 1536-well; Muscarinic acetylcholine receptor M1 (Homo sapiens), P11229; AID 588819, 2011; activation, % at 3 µM; CHO-K1 hM1, ACh EC20; 0% = ACh EC20, 100% = maximal ACh; actives 0.088% (n = 360,000); in the data active = activation above about 19%, passing the limit was not always enough
CHO-K1 Ca antag: nonselective inhibitor or artifact in parental CHO-K1 cells; AID 602250; ATP-induced calcium, Fluo-8 fluorescence; inhibition, % at 3 µM; actives 0.6% (n = 360,000);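 active = inhibition above a per-plate cutoff, the plate's mean sample inhibition plus 3 SD, cut at about 24% in these data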
M1 PAM parental: nonselective calcium activators in parental CHO-K1 cells, primary screen, counter-screen for M1 PAM project, cell-based, Fluo-8 calcium fluorescence, full deck, 1536-well | ATP EC20; 0% at ATP EC20, 100% at ATP max | actives 0.02% (n = 360,000) | AID 602247, 2012 | activation, % at 3 µM;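 active = activation above the run cutoff, the mean activation of all test compounds plus 3 SD, cut at about 40% in these data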;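 also: peak over basal fluorescence ratio in a 140 s read after ATP addition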
M1 ag: human M1 muscarinic receptor agonists, primary screen, Fluo-8 calcium fluorescence, CHO-K1 cells, HTS; CHO-K1 hM1, agonist mode; 0% DMSO, 100% acetylcholine EC100; activation, % at 3 µM; actives 0.33% (n = 360,000); AID 588814, 2011;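 active = activation above the run's mean compound activation plus 3 SD, cut at about 16% in these data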;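 also: peak over basal fluorescence ratio within a 140 s kinetic read after compound addition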
Numbers stand for hits. Rows were chosen to be rich in hits. Some 2.3% of all compounds tested hit in one or more screens of this group.

Screening N#CC1=C(N)Oc2nc(-c3ccccc3)[nH]c2C1c1cccnc1 (stereo not given) returned CHRM1 antagonist inactive, CHO-K1 Ca ag inactive, M1 PAM inactive, CHO-K1 Ca antag 32, M1 PAM parental inactive and M1 ag inactive.
`CN(Cc1ccc(OC(F)F)cc1)C(=O)c1ccc(S(=O)(=O)N(C)c2ccccc2)cc1` gave CHRM1 antagonist inactive, CHO-K1 Ca ag inactive, M1 PAM inactive, CHO-K1 Ca antag inactive, M1 PAM parental inactive and M1 ag inactive.
Screening CCN(CC)C(CNC(=O)CSc1nnnn1-c1c(C)cccc1C)c1ccco1 (stereo not given) returned CHRM1 antagonist 37, CHO-K1 Ca ag inactive, M1 PAM inactive, CHO-K1 Ca antag inactive, M1 PAM parental inactive and M1 ag inactive.
For Cc1ccccc1-c1nc2ccccc2c(=O)o1 the results were CHRM1 antagonist inactive, CHO-K1 Ca ag inactive, M1 PAM inactive, CHO-K1 Ca antag 36, M1 PAM parental inactive and M1 ag inactive.
`CC(C)=CCc1c(O)cc2oc3c(CC=C(C)C)c(O)c(O)c(CC=C(C)C)c3c(=O)c2c1O` gave CHRM1 antagonist inactive, CHO-K1 Ca ag inactive, M1 PAM inactive, CHO-K1 Ca antag 25, M1 PAM parental inactive and M1 ag inactive.
`Cc1cccc(C(=O)Nc2cc(S(=O)(=O)N3CCOCC3)ccc2N2CCCCC2)c1` gave CHRM1 antagonist inactive, CHO-K1 Ca ag inactive, M1 PAM inactive, CHO-K1 Ca antag inactive, M1 PAM parental inactive and M1 ag inactive.
For O=NN(CCF)C(=O)NC1CCS(=O)(=O)CC1 the results were CHO-K1 Ca ag inactive, CHO-K1 Ca antag inactive and M1 PAM parental inactive.
`COc1ccccc1C(=O)NCC(=O)N1CCN(C/C=C/c2ccccc2)CC1` gave CHRM1 antagonist inactive, CHO-K1 Ca ag inactive, M1 PAM inactive, CHO-K1 Ca antag inactive, M1 PAM parental inactive and M1 ag 22.
`CCOC(=O)c1sc(NC(C)=O)cc1C` gave CHRM1 antagonist inactive, CHO-K1 Ca ag inactive, M1 PAM inactive, CHO-K1 Ca antag inactive, M1 PAM parental inactive and M1 ag inactive.
COc1ccc(NS(=O)(=O)c2cccc(C(=O)NCCCN3CCOCC3)c2)cc1 was read as CHRM1 antagonist inactive, CHO-K1 Ca ag inactive, M1 PAM inactive, CHO-K1 Ca antag inactive, M1 PAM parental inactive and M1 ag inactive.
Screening O=[N+]([O-])c1cc(S(=O)(=O)NCCN2CCOCC2)ccc1Sc1nnnn1-c1ccccc1 returned CHRM1 antagonist 61.9, CHO-K1 Ca ag inactive, M1 PAM inactive, CHO-K1 Ca antag inactive, M1 PAM parental inactive and M1 ag inactive.
For CCCn1c(NC(=O)c2ccc(Cl)c(S(=O)(=O)N3CCCC3)c2)nc2ccccc21 the results were CHRM1 antagonist 35, CHO-K1 Ca ag inactive, M1 PAM inactive, CHO-K1 Ca antag inactive, M1 PAM parental inactive and M1 ag inactive.
Screening COc1ccc(CC(=O)Nc2ccccc2-c2ccccc2)cc1OC returned CHRM1 antagonist inactive, CHO-K1 Ca ag inactive, M1 PAM inactive, CHO-K1 Ca antag inactive, M1 PAM parental inactive and M1 ag inactive.
`CCCCN1C(=O)C(CC(=O)NCC2CCCCC2)CC(C(=O)N(CC)CC)=C1C` (stereo not given) gave CHRM1 antagonist inactive, CHO-K1 Ca ag inactive, M1 PAM inactive, CHO-K1 Ca antag inactive, M1 PAM parental inactive and M1 ag inactive.
CCN(CC(=O)NCCCN1CCOCC1)S(=O)(=O)c1ccc(F)cc1 was read as CHRM1 antagonist inactive, CHO-K1 Ca ag inactive, M1 PAM inactive, CHO-K1 Ca antag inactive, M1 PAM parental inactive and M1 ag inactive.
Cc1ccc(S(=O)(=O)N2CCN(C)CC2)c2nsnc12 was read as CHRM1 antagonist inactive, CHO-K1 Ca ag inactive, M1 PAM inactive, CHO-K1 Ca antag inactive, M1 PAM parental inactive and M1 ag inactive.

High-throughput results: PubChem, The Scripps Research Institute Molecular Screening Center
